This note sets out measurements from PubChem BioAssay (NCI).

Experiment [1] can be described thus: NCI Yeast Anticancer Drug Screen. Data for the rad50 strain (AID 155).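 Further: 0% = growth of vehicle-only cultures of the same strain.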 The following applies: S. cerevisiae rad50 strain growth inhibition, hits give high values. The gist of the method:
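Cells are treated with compound, grown, and their growth is then scored against vehicle-only cultures of the same repair-deficient yeast strain.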

A short description of experiment [2]: NCI Yeast Anticancer Drug Screen. Data for the mec2-1 strain (AID 157). The note with it: S. cerevisiae mec2-1 strain, hits give high values. Put shortly:
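Using mec2-1 yeast: add compound, measure growth, express inhibition versus vehicle-treated cultures.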

A short description of experiment [3]: NCI Yeast Anticancer Drug Screen. Data for the sgs1 mgt1 strain (AID 161).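 Further: 0% = growth of cultures given vehicle only.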 The note with it: S. cerevisiae sgs1 mgt1 strain, hits give high values. The gist of the method:
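This yeast growth screen uses a strain with defined DNA-repair lesions; compound-treated growth is compared with vehicle-treated growth.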

Experiment [4] can be described thus: NCI Yeast Anticancer Drug Screen. Data for the cln2 rad14 strain (AID 165).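 Further: 0% = growth equal to vehicle treated cultures.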 The note with it: S. cerevisiae cln2 rad14 strain, hits give high values. The gist of the method:
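Yeast strain cln2 rad14, bearing defects in cell cycle control and DNA repair, serves as the test system; values reflect growth inhibition compared with vehicle.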

Experiment [5] can be described thus: NCI Yeast Anticancer Drug Screen. Data for the bub3 strain (AID 167). The note with it: S. cerevisiae bub3 mutant strain, hits give high values. Put shortly: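 Part of a panel of yeast mutants defective in DNA damage repair or cell cycle regulation. Each strain is grown with compound, and inhibition is calculated relative to solvent-treated cultures.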
Experiment [6] can be described thus: NCI Yeast Anticancer Drug Screen. Data for the mlh1 rad18 strain (AID 175). The following applies: S. cerevisiae mlh1 rad18 strain growth inhibition, hits give high values. The gist of the method: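 Steps: expose repair-defective yeast to compound; measure growth; express inhibition against vehicle-treated controls.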
The mark [7] stands for this setting: at 5.0 µM (retest, dose inferred, filed as 0.5).
The mark [8] stands for this setting: at 50.0 µM (retest, dose inferred, filed as 5.0).

About 79,000 compounds went through this panel and 15% of them were active in at least one assay; those are over-represented in the sample as a whole. Unmarked numbers belong to inactive results. The source made the active and inactive calls. No stated cut-off is given here; in the data, active means growth inhibition above about 70%; inactive means the rest.

Take `c1ccc(OCCN2CCN(CCOc3ccccc3)CC2)cc1`: the growth inhibition was 21% in experiment [1] (setting [7]); 29% in experiment [1] (setting [8]); 71.7% (active) in experiment [1] (at 50.0 µM); 31% in experiment [2] (setting [7]); 45% in experiment [2] (setting [8]); 32.2% in experiment [2] (at 50.0 µM). Also, the growth inhibition in experiment [3] (setting [7]) is 41%; in experiment [3] (setting [8]) it was 55%; in experiment [3] (at 50.0 µM) it was 67.1%; in experiment [4] (setting [7]) it was 45%; in experiment [4] (setting [8]), 47%; in experiment [4] (at 50.0 µM), 76.4% (active). Also, the growth inhibition in experiment [5] (setting [7]) is 43%; in experiment [5] (setting [8]), 53%; in experiment [5] (at 50.0 µM), 56.7%; in experiment [6] (setting [7]) it was 44%; in experiment [6] (setting [8]), 61%; in experiment [6] (at 50.0 µM) it was 44.1%.

With `CCOc1c(N=Nc2ccc(Cl)cc2)c(-c2ccccc2)nn1C(=S)S`, the growth inhibition is 4% in experiment [1] (setting [7]); 91% (active) in experiment [1] (setting [8]); 95.3% (active) in experiment [1] (at 50.0 µM); 2% in experiment [2] (setting [7]); 89% (active) in experiment [2] (setting [8]); 95.6% (active) in experiment [2] (at 50.0 µM). Moreover, the growth inhibition in experiment [3] (setting [7]) was 8%; in experiment [3] (setting [8]), 92% (active); in experiment [3] (at 50.0 µM), 92% (active); in experiment [4] (setting [7]) it was 5%; in experiment [4] (setting [8]), 92% (active); in experiment [4] (at 50.0 µM), 91.5% (active). For the same molecule, the growth inhibition in experiment [5] (setting [7]) was 0%; in experiment [5] (setting [8]), 94% (active); in experiment [5] (at 50.0 µM), 92.8% (active); in experiment [6] (setting [7]) it was 2%; in experiment [6] (setting [8]) it was 91% (active); in experiment [6] (at 50.0 µM), 94.4% (active).

With `CCOc1ccc2nc(C)cc(C)c2c1`, the growth inhibition in experiment [1] (setting [7]) was -1%; in experiment [1] (setting [8]) it was 75% (active); in experiment [1] (at 50.0 µM), 26.6%; in experiment [2] (setting [7]) it was -23%; in experiment [2] (setting [8]), 31%; in experiment [2] (at 50.0 µM) it was -13.4%. The growth inhibition in experiment [3] (setting [7]) was -7%; in experiment [3] (setting [8]), 60%; in experiment [3] (at 50.0 µM), -0.25%; in experiment [4] (setting [7]), 1%; in experiment [4] (setting [8]), 2%; in experiment [4] (at 50.0 µM), 34.5%. Also, the growth inhibition in experiment [5] (setting [7]) was -8%; in experiment [5] (setting [8]), 63%; in experiment [5] (at 50.0 µM), -17.2%; in experiment [6] (setting [7]), -4%; in experiment [6] (setting [8]), 63%; in experiment [6] (at 50.0 µM), 38.6%.

As to `O=[N+]([O-])c1cc(C(F)(F)F)ccc1SSc1ccc(C(F)(F)F)cc1[N+](=O)[O-]`, the growth inhibition in experiment [1] (setting [7]) is 45%; in experiment [1] (setting [8]), 86% (active); in experiment [1] (at 50.0 µM) it was 60.9%; in experiment [2] (setting [7]), 39%; in experiment [2] (setting [8]), 88% (active); in experiment [2] (at 50.0 µM), 50%. Further, the growth inhibition in experiment [3] (setting [7]) is 42%; in experiment [3] (setting [8]), 93% (active); in experiment [3] (at 50.0 µM), 68.5%; in experiment [4] (setting [7]) it was 42%; in experiment [4] (setting [8]), 64%; in experiment [4] (at 50.0 µM), 54.7%. The growth inhibition in experiment [5] (setting [7]) is 42%; in experiment [5] (setting [8]), 92% (active); in experiment [5] (at 50.0 µM) it was 66.7%; in experiment [6] (setting [7]), 59%; in experiment [6] (setting [8]), 88% (active); in experiment [6] (at 50.0 µM), 58.4%.

Consider `COc1ccccc1C(C)c1ccc2ccccc2c1C(=O)O` (stereo not given), for which the growth inhibition in experiment [1] (setting [7]) is 11%; in experiment [1] (setting [8]) it was 91% (active); in experiment [1] (at 50.0 µM) it was 94.6% (active); in experiment [2] (setting [7]), 2%; in experiment [2] (setting [8]), 93% (active); in experiment [2] (at 50.0 µM), 94% (active). The growth inhibition in experiment [3] (setting [7]) is 1%; in experiment [3] (setting [8]), 90% (active); in experiment [3] (at 50.0 µM), 95% (active); in experiment [4] (setting [7]) it was 7%; in experiment [4] (setting [8]), 93% (active); in experiment [4] (at 50.0 µM) it was 96.1% (active). Further, the growth inhibition in experiment [5] (setting [7]) was -6%; in experiment [5] (setting [8]), 87% (active); in experiment [5] (at 50.0 µM) it was 93.4% (active); in experiment [6] (setting [7]), 2%; in experiment [6] (setting [8]), 94% (active); in experiment [6] (at 50.0 µM), 96% (active).

For `S=C(N/N=C/c1ccccn1)N1CC2CCC(CC2)C1`, the growth inhibition is 99% (active) in experiment [1] (setting [7]); 100% (active) in experiment [1] (setting [8]); 90.2% (active) in experiment [1] (at 50.0 µM); 99% (active) in experiment [2] (setting [7]); 100% (active) in experiment [2] (setting [8]); 93.5% (active) in experiment [2] (at 50.0 µM). In addition, the growth inhibition in experiment [3] (setting [7]) is 98% (active); in experiment [3] (setting [8]), 99% (active); in experiment [3] (at 50.0 µM), 92% (active); in experiment [4] (setting [7]), 97% (active); in experiment [4] (setting [8]), 100% (active); in experiment [4] (at 50.0 µM), 93.2% (active). For the same molecule, the growth inhibition is 99% (active) in experiment [5] (setting [7]); 99% (active) in experiment [5] (setting [8]); 92.7% (active) in experiment [5] (at 50.0 µM); 99% (active) in experiment [6] (setting [7]); 99% (active) in experiment [6] (setting [8]); 89.7% (active) in experiment [6] (at 50.0 µM).

Take `N#CC1(C#N)C(C#N)(C#N)C12CCCCCC2`: the growth inhibition is 38% in experiment [1] (setting [7]); 97% (active) in experiment [1] (setting [8]); 98.9% (active) in experiment [1] (at 50.0 µM); 32% in experiment [2] (setting [7]); 98% (active) in experiment [2] (setting [8]); 99.3% (active) in experiment [2] (at 50.0 µM). In addition, the growth inhibition was 39% in experiment [3] (setting [7]); 99% (active) in experiment [3] (setting [8]); 99.5% (active) in experiment [3] (at 50.0 µM); 13% in experiment [4] (setting [7]); 95% (active) in experiment [4] (setting [8]); 98.7% (active) in experiment [4] (at 50.0 µM). Moreover, the growth inhibition was 39% in experiment [5] (setting [7]); 83% (active) in experiment [5] (setting [8]); 99% (active) in experiment [5] (at 50.0 µM); 52% in experiment [6] (setting [7]); 98% (active) in experiment [6] (setting [8]); 99.2% (active) in experiment [6] (at 50.0 µM).

Turning to `Cc1[nH]c2ccccc2c1C1=CC2(C)Nc3ccccc3C2C(C)(C)C1` (stereo not given), the growth inhibition in experiment [1] (setting [7]) is -4%; in experiment [1] (setting [8]), 26%; in experiment [1] (at 50.0 µM), 90.2% (active); in experiment [2] (setting [7]), 2%; in experiment [2] (setting [8]), -1%; in experiment [2] (at 50.0 µM), 93.8% (active). For the same molecule, the growth inhibition in experiment [3] (setting [7]) was -4%; in experiment [3] (setting [8]), 23%; in experiment [3] (at 50.0 µM), 92.3% (active); in experiment [4] (setting [7]) it was 2%; in experiment [4] (setting [8]), -4%; in experiment [4] (at 50.0 µM), 93.5% (active). The growth inhibition in experiment [5] (setting [7]) was 10%; in experiment [5] (setting [8]) it was 79% (active); in experiment [5] (at 50.0 µM) it was 94.8% (active); in experiment [6] (setting [7]), -1%; in experiment [6] (setting [8]), 28%; in experiment [6] (at 50.0 µM), 94.7% (active).

`C/C(=N/NC(=O)Nc1ccc(N=Nc2ccccc2)cc1)c1cccnc1`: the growth inhibition is -10% in experiment [1] (setting [7]); -6% in experiment [1] (setting [8]); 12.7% in experiment [1] (at 50.0 µM); -3% in experiment [2] (setting [7]); -11% in experiment [2] (setting [8]); -9.55% in experiment [2] (at 50.0 µM). The growth inhibition in experiment [3] (setting [7]) was 2%; in experiment [3] (setting [8]), 21%; in experiment [3] (at 50.0 µM), 19.6%; in experiment [4] (setting [7]), 36%; in experiment [4] (setting [8]) it was -51%; in experiment [4] (at 50.0 µM), -1.5%. The growth inhibition in experiment [5] (setting [7]) was 7%; in experiment [5] (setting [8]), 4%; in experiment [5] (at 50.0 µM), 10.8%; in experiment [6] (setting [7]) it was 5%; in experiment [6] (setting [8]) it was 25%; in experiment [6] (at 50.0 µM) it was 14.3%.

For the molecule `Cc1ccc(N2C(=O)C(C)SC2=S)cc1Cl` (stereo not given), the growth inhibition is 2% in experiment [1] (setting [7]); -4% in experiment [1] (setting [8]); 86.2% (active) in experiment [1] (at 50.0 µM); -1% in experiment [2] (setting [7]); -1% in experiment [2] (setting [8]); 51.9% in experiment [2] (at 50.0 µM). For the same molecule, the growth inhibition in experiment [3] (setting [7]) is 1%; in experiment [3] (setting [8]), -25%; in experiment [3] (at 50.0 µM) it was 94.7% (active); in experiment [4] (setting [7]), -2%; in experiment [4] (setting [8]), -2%; in experiment [4] (at 50.0 µM), 13.7%. The growth inhibition is -4% in experiment [5] (setting [7]); 1% in experiment [5] (setting [8]); 48% in experiment [5] (at 50.0 µM); -5% in experiment [6] (setting [7]); 1% in experiment [6] (setting [8]); 93.5% (active) in experiment [6] (at 50.0 µM).
